An excerpt weighted towards active compounds, which were near 12% of everything screened.
FMDV antiviral: blocks foot and mouth disease virus | FMDV antiviral cell-based qHTS | Potency, µM (highest dose often 57.9 µM), usual class: inhibitors | 410,000 compounds, 1.2% hits | AID 1159524; calls by dose curve; tested in HEK293T cells; further: read-out not given here; nearly all actives have a fitted effect of over 45% in size
Cycloheximide cs: counter-screen hit for Shiga toxin inhibitors, cycloheximide. cell reporter, cycloheximide protein synthesis inhibition counterscreen. 300,000 compounds, 12% hits. max response, %; in the data active means max response mostly above about 13%, no sharp cut-off; inactive means mostly below about 14%; further: read at 38.3 µM for the half of the compounds with a filed dose
Sm TGR block: blocks Schistosoma mansoni thioredoxin glutathione reductase; Q962Y6; purified TGR, DTNB reduction, TNB absorbance 405 nm; Potency, µM (doses to about 114 µM), most hits filed as inhibitors; 360,000 compounds, 3% hits; active means well fitted inhibition curve with a large enough effect; inconclusive means small, poorly fitted or top-dose-only effect; inactive means no such curve, though single readings can be large or run the other way; further: nearly all actives have a fitted effect of over 60% in size
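First, TGR (20 nM dispensed) and NADPH were mixed with compound. Second, a 15 min room-temperature incubation followed. Third, further NADPH and then DTNB were added to start the reaction. Finally, TNB absorbance was monitored kinetically.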
Shiga inhibitor: blocks Shiga toxin action in Vero cells; Vero cells, Shiga toxin protein synthesis inhibition reporter; 290,000 compounds, 9.2% hits; inhibition, % at 38.7 µM; in the data active means inhibition mostly above about 28%, no sharp cut-off; inactive means mostly below about 43%
Hits are given with their value; i = inactive; ? = inconclusive; nt = not tested or not shown; [ ] = dose if it differs, or a comment.

SMILES	FMDV antiviral	Cycloheximide cs	Sm TGR block	Shiga inhibitor
O=C(NNC1=Nc2cccc3cccc1c23)c1ccccc1Br	i	i	i	i
CC(Sc1nnc2ccccn12)C(=O)Nc1ccc2c(c1)OCCO2 (stereo not drawn)	i	21.4	i	85.0
O=C(Cc1c[nH]c2ccccc12)N/N=C/c1ccc(F)cc1	i	i	i	i
CCn1cc(S(=O)(=O)c2ccccc2)c(=O)c2cc(F)c(N3CCCCCC3)cc21	i	nt	i	nt
C#CCOCCOCCOCCNc1nc(N2CCN(C(=O)[C@H](CCC(=O)O)n3cc(C(N)CC(C)C)nn3)CC2)nc(N2CCN(C(=O)[C@H](Cc3ccc(O)cc3)n3cc(C(N)CC(C)C)nn3)CC2)n1 (stereo partly drawn)	i	i	i	i
C/C(=N\NC(=O)c1n[nH]c2c1CCC2)c1ccco1	i	25.8	i	i
Cc1ccc(Cc2nc3ccccc3nc2SCC(=O)N2CCCc3ccccc32)cc1	i	nt	i	nt
CN1C(C(=O)NC(C)(C)C)=CC(c2ccc3c(c2)OCO3)=NS1(=O)=O	i	nt	i	nt
COc1ccccc1-c1ccc(Nc2cccc(C(C)=O)c2)nn1	i	37.2	i	73.8
CCn1c(=O)c2cc(C(=O)N(CC(C)C)CC(C)C)sc2c2ccccc21	i	nt	i	nt
O=C(Nc1nc2c(F)cccc2s1)c1ccc2c(c1)OCCO2	i	nt	i	nt
O=C1N=C(N2CCOCC2)S/C1=C\c1cccs1	i	21.9	i	39.2
CCOC(=O)C1CCCN(C(=O)c2cc3cc4ccc(OC)cc4nc3o2)C1 (stereo not drawn)	i	i	i	i
Cc1cccc(-n2nc3c(c2NC(=O)c2ccco2)CSC3)c1C	i	i	45µM	i
O=C(Nc1ccc2c(c1)OCCO2)C1CCN(C(=O)c2ccc([N+](=O)[O-])cc2)CC1	i	i	nt	i
COc1ccccc1OCCn1c(COc2cc(C)ccc2C)nc2ccccc21	i	nt	i	nt
CCOc1ccc(/C(O)=C2/C(=O)C(=O)N(CCCn3ccnc3)C2c2cccs2)cc1Cl (stereo not drawn)	i	47	?	63
CCC1S/C(=N/C(=O)NC2CCCCC2)NC1=O (stereo not drawn)	i	i	i	i
COc1ccccc1CNc1nc(NCc2ccc(NC(C)=O)cc2)c2sccc2n1	i	nt	nt	nt
COc1ccc(C(=O)N2CCC3(CC2)c2ccccc2[C@@H](NC(=O)c2ccccn2)[C@@H]3OC)c(O)c1	i	nt	nt	nt
COC(=O)N/N=C/c1c[nH]c2ccccc12	i	i	i	i
CC(=O)C(C)Oc1ccc2c3c(c(=O)oc2c1)CCCC3 (stereo not drawn)	i	i	i	i
CCOC(=O)c1oc2ccccc2c1N	i	27	i	67
CC(=O)c1ccc(N2C(=O)N(Cc3cccc(C(F)(F)F)c3)c3ccccc3S2(=O)=O)cc1	?	nt	i	nt
COc1cccc(CN2CC34CC(c5ccc(C(C)=O)cc5)C(CC3S2(=O)=O)O4)c1 (stereo not drawn)	nt	i	nt	i
SMILES	FMDV antiviral	Cycloheximide cs	Sm TGR block	Shiga inhibitor
O=C(Nc1ccc2c(c1)OCCO2)c1ccc2nccnc2c1	nt	33	?	i
CCc1nnc(NC(=O)c2cc(=O)c3cc(C)ccc3o2)s1	i	nt	i	nt
O=C(N/N=C/c1ccccn1)c1ccc([N+](=O)[O-])cc1Cl	i	28	i	nt
C=CCOc1cccc(C2C(C(=O)c3ccc(C)o3)=C(O)C(=O)N2Cc2ccncc2)c1 (stereo not drawn)	i	i	?	i
O=C(CS(=O)(=O)c1cccc2nsnc12)N1CCN(c2ccc(F)cc2)CC1	i	nt	i	nt
Cc1ccc(C(=O)/C=C/c2c[nH]c3ccccc23)cc1	nt	52	i	148
Cc1ccccc1OCC(=O)Nc1ccc(S(=O)(=O)N(Cc2ccccc2)c2ccccc2)cc1	i	nt	i	nt
O=C1NC(=O)N(c2ccccc2)C(=O)/C1=C/c1ccoc1	?	i	i	i
O=S(=O)(NCC(c1ccco1)N1CCN(c2ccccc2)CC1)c1ccc(F)cc1 (stereo not drawn)	i	i	i	i
Cn1c2ccccc2c(=O)c2cc(C#Cc3ccccn3)ccc21	i	23	20µM	i
O=C(Cc1ccccc1)c1c[nH]c(C(=O)O)c1	i	i	i	i
O=C(Nc1ccc(N2CCCCC2)c(Cl)c1)c1cccnc1	i	i	i	96.0
COC(=O)c1cc(NC(=O)Nc2ccccc2)ccc1Cl	i	40.6	i	92.3
Cc1cc(C)n2nc(C(=O)NNC(=O)c3ccc(Cl)cc3)nc2n1	i	31	i	34
CCc1ccc2oc(C(=O)Nc3c(C)n(C)n(-c4ccccc4)c3=O)cc(=O)c2c1	i	nt	i	nt
COc1ccccc1N1CCN(c2ncnc3c2nnn3C)CC1	i	nt	i	nt
CC(=O)N1CCN(C(=O)c2ccc(-c3cccc(C(F)(F)F)c3)o2)CC1	i	nt	32µM	nt
NNC(=O)c1ccc2nc(-c3ccc(Br)cc3)cn2c1	i	30	i	i
CCn1c(C)nc2cc(C(=O)NNC(=O)Nc3ccc(Cl)c(Cl)c3)ccc21	nt	i	i	i
C#CCSc1nnc(-c2ccc(C)cc2)o1	i	39	i	73
CCOC(=O)c1cccc(NC(=O)c2cncc(Br)c2)c1	i	41	i	46
CCCCc1c(-c2ccccc2)ncn1CCc1ccccc1OC	25µM	nt	nt	nt
Cc1ccc(-c2cnc(NCc3c(F)cccc3Cl)n2C)cc1	i	nt	i	nt
COc1ccc(Cc2nc(-c3cccs3)no2)cc1OC	i	24	i	i
CC(C)c1ccc(N2C(=O)CC(Sc3ncn[nH]3)C2=O)cc1 (stereo not drawn)	i	i	0.56µM	i
SMILES	FMDV antiviral	Cycloheximide cs	Sm TGR block	Shiga inhibitor
Cc1ccc(-c2cc(C(=O)NCc3cccs3)no2)cc1	i	9.1	i	i
Cn1c(=O)c2sccc2n2c(CCC(=O)N3CCN(c4ccc(F)cc4)CC3)nnc12	nt	nt	i	nt
CCCN1CCN(c2ncnc3sc(C(=O)Nc4c(C)cc(C)cc4C)c(C)c23)CC1	?	nt	i	nt
CCc1noc2nc(C)n(CC(=O)O)c(=O)c12	i	nt	i	nt
CC(C)(C)c1ccc(Cn2c(=O)cnc3ccccc32)cc1	13µM	38	i	90
Cn1c(SCc2cccnc2)nc2c(c1=O)SCC2	i	i	i	i
Cc1cccc(/C(N)=N/OC(=O)c2ccncc2)c1	i	46	i	68
CN(c1ccccc1)S(=O)(=O)c1cccc(NC(=O)CSc2nnc(N)s2)c1	?	i	i	i
COc1ccc(C(=O)Nc2nc3cc4c(cc3s2)OCCO4)c(OC)c1	?	24	i	80
Brc1ccc(-c2cn3cc(Cc4ccccc4)sc3n2)cc1	i	nt	i	nt
O=C(Nc1ccc(Cl)cc1)c1ccc(-c2ccccn2)s1	i	42	i	72
N#C/C(=C\c1ccc(OC(=O)c2ccccn2)cc1)C(N)=O	i	i	40µM	i
CCOc1ccc(N(CC(=O)Nc2cc(C)cc(C)c2)S(C)(=O)=O)cc1	i	59	i	75
OC(c1ccc2c(c1)CN(Cc1ccc3nsnc3c1)CCO2)C1CCCCC1 (stereo not drawn)	i	nt	nt	nt
CCCc1ccc2oc(C(=O)N3CCC[C@H]3CO)c(C)c2c1	i	40.8	i	28.9
CCC1CCCCN1C(=O)COc1ccccc1NC(C)=O (stereo not drawn)	i	i	50.1µM	i
COc1c(Cl)cc(Cl)cc1CNCCSc1nnnn1C	i	nt	i	nt

Assay outcomes as filed in PubChem.
